Laboratory results reported in ChEMBL document CHEMBL3433997, “St. Jude Leishmania screening dataset” (2016).

How the values were obtained:
Assay type in all cases: functional
[1] = molecular target: Solute carrier family 2, facilitated glucose transporter member 1 (Homo sapiens) (UniProt P11166); test: ST_JUDE_LEISH: Cytotoxicity at 2uM final concentration against transgenic Leishmania Mexicana promastigotes LmGLUT1 that are glucose transport deficient and complemented with the human glucose transporter GLUT1. Activity is measured by DNA content using SYBR green in vitro
[2] = molecular target: Hexose transporter 1 (Plasmodium falciparum) (UniProt O97467); test: ST_JUDE_LEISH: Cytotoxicity at 2uM final concentration against transgenic Leishmania Mexicana promastigotes LmPfHT that are glucose transport deficient and complemented with the Plasmodium falciparum hexose transporter. Activity is measured by DNA content using SYBR green in vitro
[3] = molecular target: Glucose transporter (Leishmania mexicana) (UniProt O61059); test: ST_JUDE_LEISH: Cytotoxicity at 2uM final concentration against transgenic Leishmania Mexicana promastigotes LmGT2 that are glucose transport deficient and complemented with the L. Mexicana glucose transporter 2. Activity is measured by DNA content using SYBR green in vitro

Chain of Solute carrier family 2, facilitated glucose transporter member 1 (Homo sapiens) (P11166 whole entry): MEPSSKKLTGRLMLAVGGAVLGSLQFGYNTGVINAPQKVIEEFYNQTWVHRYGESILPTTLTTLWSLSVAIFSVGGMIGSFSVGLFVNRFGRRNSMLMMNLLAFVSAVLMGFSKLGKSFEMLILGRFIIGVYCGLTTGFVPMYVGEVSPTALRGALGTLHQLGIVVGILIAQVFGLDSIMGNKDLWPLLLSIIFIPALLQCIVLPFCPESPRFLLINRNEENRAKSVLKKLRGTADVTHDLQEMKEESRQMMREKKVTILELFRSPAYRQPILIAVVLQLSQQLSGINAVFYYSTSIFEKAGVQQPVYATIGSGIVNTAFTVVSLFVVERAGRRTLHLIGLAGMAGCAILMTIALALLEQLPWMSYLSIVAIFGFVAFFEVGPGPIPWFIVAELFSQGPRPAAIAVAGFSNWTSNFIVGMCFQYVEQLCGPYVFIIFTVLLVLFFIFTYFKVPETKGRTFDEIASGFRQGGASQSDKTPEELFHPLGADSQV

N#Cc1ccc(N[C@@H](CC2CCCCC2)C(=O)NCc2cc(Cl)cc(Cl)c2)c2ccccc12
inhibition [1]: 2.42%
inhibition [2]: 5.09%
inhibition [3]: 4.82%

Cc1ccccc1CNc1ccc2nc(N)nc(N)c2c1
inhibition [1]: 1.01%
inhibition [2]: 2.12%
inhibition [3]: -0.21%

COc1ccc2nc(-c3cc(-c4ccc(NC(C)=O)cc4)cnc3N)[nH]c2c1
inhibition [1]: 3.72%
inhibition [2]: 4.61%
inhibition [3]: 2.87%

CCC(C)NC(=O)CN1CN(c2ccccc2)C2(CCN(C(=O)c3ccc(-c4ccccc4)cc3)CC2)C1=O (stereo unspecified)
inhibition [1]: 8.23%
inhibition [2]: 11.5%
inhibition [3]: 7.73%

NC(=O)C1Cc2ccccc2CN1CC(=O)Nc1ccccc1Sc1ccccc1 (stereo unspecified)
inhibition [1]: 2.73%
inhibition [2]: 2.07%
inhibition [3]: 2.18%

COc1ccc2c(NN=Cc3ccccn3)ccnc2c1
inhibition [1]: 13.7%
inhibition [2]: 11.8%
inhibition [3]: 11.3%

COc1ccc2nccc([C@@H](O)CN3CCC(NCc4nc5c([N+](=O)[O-])cccc5[nH]4)CC3)c2c1
inhibition [1]: 2.43%
inhibition [2]: 2.99%
inhibition [3]: 1.31%

O=C(NCCCc1ccccc1)c1ccc(O)c(-c2cc(Cl)cc(Cl)c2)c1
inhibition [1]: 4.73%
inhibition [2]: 4.32%
inhibition [3]: 3.61%

Cc1cc2ccc(-c3cccc(CN)c3)cc2nc1N
inhibition [1]: 0.93%
inhibition [2]: 1.15%
inhibition [3]: 0.73%

c1cncc(CN2CCN(Cc3ccc(-c4ccc(-c5nc6ccccc6[nH]5)s4)cc3)CC2)c1
inhibition [1]: 12.2%
inhibition [2]: 7.69%
inhibition [3]: 1.44%

Cc1cc(-c2ccc3c(c2)CC[C@@H](N[C@@H](C)c2ccccc2)C3)cnc1N
inhibition [1]: 4.92%
inhibition [2]: 1.71%
inhibition [3]: 2.23%

CC(=O)N(C)C1CCN(Cc2ccc(-c3ccc(-c4nc5cc(F)ccc5[nH]4)s3)cc2)C1 (stereo unspecified)
inhibition [1]: 8.07%
inhibition [2]: 5.96%
inhibition [3]: 6.2%

CCC(CO)NCC(O)Cn1c2ccc(Br)cc2c2cc(Br)ccc21 (stereo unspecified)
inhibition [1]: 1.9%
inhibition [2]: -0.92%
inhibition [3]: -1.57%

O=C(Nc1ccc(N2CCN(C(=O)/C=C/c3ccccc3)CC2)c(Cl)c1)c1ccc([N+](=O)[O-])o1
inhibition [1]: 58.5%
inhibition [2]: 68%
inhibition [3]: 13.7%

O=C(/C=C/c1ccc(Cl)c(Cl)c1)NCCCCCN1CCC(c2c[nH]c3ccc(O)cc23)CC1
inhibition [1]: 2.16%
inhibition [2]: 1.31%
inhibition [3]: 1.25%

O=C(Cn1c(SCc2cccc(F)c2F)cc(=O)c2ccccc21)N(CCN1CCCCC1)Cc1ccc(-c2ccc(C(F)(F)F)cc2)cc1
inhibition [1]: -1.53%
inhibition [2]: -1.37%
inhibition [3]: -1.85%

COc1ccc(CCC(C)N2CC(N)C(c3cn(C)c4cnccc34)C2)cc1 (stereo unspecified)
inhibition [1]: 9.7%
inhibition [2]: 9.62%
inhibition [3]: 7.69%

Cn1cncc1-c1ccc2c(-c3ccsc3)cnc(N)c2c1
inhibition [1]: 5.58%
inhibition [2]: 6.85%
inhibition [3]: 6.81%

Fc1ccc2[nH]c(-c3cccc(-c4ccc(CN5CCC(CCN6CCCCC6)CC5)cc4)c3)nc2c1
inhibition [1]: -0.64%
inhibition [2]: 4.58%
inhibition [3]: 10.4%

Cc1ccc(C2CCN(CCCCNC(=O)c3ccc(NC(=O)c4ccc(Cl)cc4)cc3)CC2)c(OCC(F)(F)F)c1
inhibition [1]: 0.04%
inhibition [2]: 1.32%
inhibition [3]: 0.66%

CCOc1cc(C)c(C2CCN(CCCCNC(=O)c3ccc(NC(=O)c4ccc(Cl)cc4)cc3)CC2)cc1C
inhibition [1]: -0.49%
inhibition [2]: -0.72%
inhibition [3]: -0.67%

CCOC(=O)c1cn(CC)c2cc(N3CCCCCC3)c(F)cc2c1=O
inhibition [1]: 10.3%
inhibition [2]: 4.48%
inhibition [3]: 3.87%

COc1ccc(C(=O)Nc2ccc(Nc3nc(C)cc(N(C)C)n3)cc2)c(OC)c1
inhibition [1]: 5.81%
inhibition [2]: 6.65%
inhibition [3]: 5.62%

O=C(Nc1ccc(-c2ccccc2)cc1)Nc1cccc(Cn2nc(Cl)c(N3CCNCC3)cc2=O)c1
inhibition [1]: 0.77%
inhibition [2]: 2.24%
inhibition [3]: 4.62%

CC(C)(C)c1ccccc1OC(=O)c1ccccc1
inhibition [1]: -1.66%
inhibition [2]: -1.47%
inhibition [3]: -0.79%

CCCC(C)NC[C@@H](O)[C@H](Cc1ccccc1)NC(=O)c1cc(NCC)cc(N2CCCCS2(=O)=O)c1 (stereo partly specified)
inhibition [1]: 0.32%
inhibition [2]: 0.76%
inhibition [3]: -2.92%

Cc1csc2nc(-c3ccccn3)nc(Nc3ccc4ncsc4c3)c12
inhibition [1]: 0.73%
inhibition [2]: 2.13%
inhibition [3]: 0.95%

CC(C)(C)NS(=O)(=O)c1cc(C(=O)N2CCC(CCN3CCC(C(=O)c4ccc(F)cc4)CC3)(c3cccc(F)c3)CC2)c(Cl)cc1F
inhibition [1]: 7.28%
inhibition [2]: 9.1%
inhibition [3]: 5.52%

CN(Cc1cc(C(F)(F)F)cc(C(F)(F)F)c1)C(=O)C(Cc1ccc(F)cc1)C1CCCNC1 (stereo unspecified)
inhibition [1]: 6.71%
inhibition [2]: 4.23%
inhibition [3]: 6.9%

CN(/N=C/C=C/c1ccc(Cl)cc1)c1nc(NCCc2ccc(O)cc2)nc(N2CCNCC2)n1
inhibition [1]: -0.76%
inhibition [2]: 0.71%
inhibition [3]: -0.16%

CC(C)n1ncc2c(C(=O)N3CCCC4CCCCC43)cc(C3CC3)nc21 (stereo unspecified)
inhibition [1]: 5.54%
inhibition [2]: 6.45%
inhibition [3]: 5.73%

Cc1[nH]n(-c2cccc(Cl)c2)c(=O)c1-c1ccc(Cl)cc1
inhibition [1]: -3.78%
inhibition [2]: -2.18%
inhibition [3]: -2.07%

Cc1cc(F)ccc1Oc1nc(Nc2ccc(N3CCOCC3)c(F)c2)nc2c1S(=O)(=O)CCC2
inhibition [1]: 6.48%
inhibition [2]: 7.33%
inhibition [3]: 2.35%

Cc1nc2ccc([N+](=O)[O-])cc2c(=O)n1OCc1ccccc1
inhibition [1]: 2.26%
inhibition [2]: 2.03%
inhibition [3]: 2.66%

O=C(N[C@H]1CCN(Cc2ccc(OCCCN3CCCCC3)cc2)C1)c1ccc(Cl)c(Cl)c1
inhibition [1]: 2.14%
inhibition [2]: 3.98%
inhibition [3]: 3.42%

N#Cc1cccc(Nc2nccc(NCC(O)c3cccc(C(F)(F)F)c3)n2)c1 (stereo unspecified)
inhibition [1]: 4.68%
inhibition [2]: 3.25%
inhibition [3]: -3.38%

O=C1C2C3SC(c4c3ccc3ccccc43)C2C(=O)N1c1ccccc1 (stereo unspecified)
inhibition [1]: -0.44%
inhibition [2]: 0.31%
inhibition [3]: -1.01%

CN1CCCN(Cc2ccc(-c3cccc(NC(=O)c4ccc(C#N)cc4)c3)cc2)CC1
inhibition [1]: 1.03%
inhibition [2]: 4.1%
inhibition [3]: -1.1%

COc1cc(OCCCCCCON2C(=N)N=C(N)NC2(C)C)cc(OC)c1OC
inhibition [1]: 7.66%
inhibition [2]: 8.02%
inhibition [3]: 6.93%

CC(=O)Nc1ncc(C(=O)Nc2cccc(-c3ccc(-c4nc5cc(C(F)(F)F)ccc5[nH]4)s3)c2)s1
inhibition [1]: 3.37%
inhibition [2]: 4.16%
inhibition [3]: 3.18%

COc1ccc2ccc(OC)c(CNCCCCCCNCc3c(OC)ccc4ccc(OC)cc34)c2c1
inhibition [1]: 5.41%
inhibition [2]: 9.06%
inhibition [3]: 4.72%

Cc1ccc(-n2c(=O)c3c(n4c(SC(C)C)nnc24)-c2ccccc2CC32CCCCC2)cc1
inhibition [1]: 7.08%
inhibition [2]: 6.98%
inhibition [3]: 5.47%

Cc1cccc2nc(-c3ccc(-c4cccc(CNCCCN5CCCC5=O)c4)cc3)[nH]c12
inhibition [1]: 7.98%
inhibition [2]: 9.6%
inhibition [3]: 8.02%

COc1cccc(Cc2cnc3nc(N)nc(N)c3c2C)c1
inhibition [1]: 2.99%
inhibition [2]: 1.68%
inhibition [3]: 3.44%

N#Cc1ccc(N2CCN(Cc3cccc(-c4ccc(-c5nc6cc(C(F)(F)F)ccc6[nH]5)s4)c3)CC2)nc1
inhibition [1]: 0.46%
inhibition [2]: 1.1%
inhibition [3]: 0.57%

CS(=O)(=O)c1ccc(CCNCc2ccc(-c3ccc(CN(C(=O)c4ccc(Cl)nc4)C4CCN(Cc5ccccc5)CC4)cc3)nc2)cc1
inhibition [1]: 4.37%
inhibition [2]: 3.39%
inhibition [3]: 1.67%

C=CCn1c(SCc2c(C)noc2C)nc2scc(-c3cccs3)c2c1=O
inhibition [1]: 0.98%
inhibition [2]: 0.21%
inhibition [3]: -5.13%

CC1(C)N=C(N)N=C(N)N1c1ccc(Oc2ccccc2)cc1
inhibition [1]: 1.59%
inhibition [2]: 1.71%
inhibition [3]: 2.8%

O=c1c2ccccc2[nH]c2cc(Cl)ccc12
inhibition [1]: 5.11%
inhibition [2]: 7.05%
inhibition [3]: 0.77%

COc1ccc(-c2nc3cccnc3n2CC(=O)Nc2c(C)cc(C)cc2C)c(OC)c1
inhibition [1]: -0.28%
inhibition [2]: -1.73%
inhibition [3]: 1.82%

CC[C@H]1CN(C/C=C/c2ccc(OC)cc2)CC[C@H]1CCCc1ccnc2ccc(O)cc12
inhibition [1]: 2.15%
inhibition [2]: 2%
inhibition [3]: 1.51%

O=C(Nc1cc(Cl)cc(Cl)c1)N[C@H]1CCN(CCCCCNC(=O)C2CC2c2ccc(Cl)c(Cl)c2)C1 (stereo partly specified)
inhibition [1]: 0.25%
inhibition [2]: -1.16%
inhibition [3]: 2.06%

CN1CCc2cc(NS(=O)(=O)c3ccc(-c4ccc(Cl)cc4)cc3)c(OCCCN3CCCCC3)cc2CC1
inhibition [1]: 1.09%
inhibition [2]: -0.92%
inhibition [3]: 0.92%

COc1c(CNCCCCCCNCc2c(OC)c(OC)c3ccccc3c2OC)c(OC)c2ccccc2c1OC
inhibition [1]: 67.6%
inhibition [2]: 11.8%
inhibition [3]: 56.7%

COc1cccc(C2CCN(CCCCNC(=O)c3ccc(NC(=O)c4ccc(Cl)cc4)cc3)CC2)c1
inhibition [1]: 2.77%
inhibition [2]: 2.82%
inhibition [3]: 3.37%

COc1cc(-c2nc(-c3ccncc3)c(-c3ccc4c(c3)CCC4=NO)[nH]2)ccc1OCCN1CCCCC1
inhibition [1]: -5.14%
inhibition [2]: 1.57%
inhibition [3]: 2.76%

Cc1ccc(Cn2cnc3cc(C(=O)Nc4ccc(-c5cccc(CN(C)C)c5)cc4)ccc3c2=O)o1
inhibition [1]: 75.5%
inhibition [2]: 59%
inhibition [3]: 51.1%

CC(=O)Nc1ccc(OCCN(Cc2ccccc2C(F)(F)F)c2ccc(C#N)c(C(F)(F)F)c2)c(Cl)c1
inhibition [1]: 2.42%
inhibition [2]: 2.13%
inhibition [3]: 2.83%

CCOc1cc2ncnc(Nc3ccc(OCc4ccccc4Br)c(OC)c3)c2cc1OCC
inhibition [1]: 5.55%
inhibition [2]: 5.15%
inhibition [3]: 2.49%

NC(=O)c1c(Cl)nc2ccccc2c1Cl
inhibition [1]: 4.35%
inhibition [2]: 4.69%
inhibition [3]: 4.04%

c1ccc(CNc2nc(NCCc3c[nH]cn3)nc(NCc3cccc4ccccc34)n2)cc1
inhibition [1]: -1.52%
inhibition [2]: 0.21%
inhibition [3]: -0.28%

CC(C)CC(=O)N1CCNC[C@@H]1C(=O)NCc1ccc(Cl)c(Cl)c1
inhibition [1]: 2.93%
inhibition [2]: 1.04%
inhibition [3]: 3.02%

Cc1cc(=NN=Cc2ccc(F)cc2)c2cc(F)ccc2[nH]1
inhibition [1]: 2.6%
inhibition [2]: 3.14%
inhibition [3]: -7.33%

Cc1ccccc1C(O)CNc1ccnc(Nc2cccc(C#N)c2)n1 (stereo unspecified)
inhibition [1]: 3.5%
inhibition [2]: 4.38%
inhibition [3]: 0.24%

CC(C)c1ccc(NC(=O)c2cccc(CN3CCCN(Cc4cccc(O)c4)CC3)c2)cc1
inhibition [1]: 15.4%
inhibition [2]: 12%
inhibition [3]: 7.67%

Cc1nc(N)nc(N)c1OCc1ccc(Cl)c(Cl)c1
inhibition [1]: 0.66%
inhibition [2]: 1.73%
inhibition [3]: 2.48%

COc1ccc2ccccc2c1C=NN=c1cc[nH]c2ccc(F)cc12
inhibition [1]: 3.72%
inhibition [2]: 2.24%
inhibition [3]: 7.98%

CC(=O)N/N=C/[C@H](CCc1ccccc1)NC(=O)[C@H](CC(C)C)NC(=O)c1cccc(OCCN2CCOCC2)c1
inhibition [1]: 6.39%
inhibition [2]: 8.07%
inhibition [3]: 5.79%

O=c1c2ccc(Sc3ccccn3)cc2n(-c2ccccc2)c2cc(Sc3ccccn3)ccc12
inhibition [1]: 1.05%
inhibition [2]: 0.77%
inhibition [3]: 2.64%

O=C(Nc1cccc(CN2CCCN(Cc3ccc(O)cc3)CC2)c1)c1ccc2ccccc2c1
inhibition [1]: 4.27%
inhibition [2]: 4.08%
inhibition [3]: 3.93%

Cc1[nH]c(C)c(-c2ccc(OCc3cccc(C(F)(F)F)c3)nc2)c(=O)c1Br
inhibition [1]: 44.5%
inhibition [2]: 64.4%
inhibition [3]: 35%

COc1ccc(C(=O)NC(c2ccc(Cl)cc2Cl)c2cc(Cl)c3cccnc3c2O)cc1 (stereo unspecified)
inhibition [1]: 0.87%
inhibition [2]: 3.16%
inhibition [3]: -1.58%
